In ChEMBL document CHEMBL3988442, “University of Dundee, Small-Polar-MMV Screening Library” (2021) one finds Percent Effect data, which are given here for 30 compounds.

Structures are written as SMILES. In all, about 69,000 compounds went through this assay and about 420 (0.61%) showed an effect of 50% or more. This excerpt belongs to a sample that is enriched for strong results.

The assay deals with T1, Histidine--tRNA ligase (Leishmania infantum) (UniProt A4I591).
T1 sequence (whole entry): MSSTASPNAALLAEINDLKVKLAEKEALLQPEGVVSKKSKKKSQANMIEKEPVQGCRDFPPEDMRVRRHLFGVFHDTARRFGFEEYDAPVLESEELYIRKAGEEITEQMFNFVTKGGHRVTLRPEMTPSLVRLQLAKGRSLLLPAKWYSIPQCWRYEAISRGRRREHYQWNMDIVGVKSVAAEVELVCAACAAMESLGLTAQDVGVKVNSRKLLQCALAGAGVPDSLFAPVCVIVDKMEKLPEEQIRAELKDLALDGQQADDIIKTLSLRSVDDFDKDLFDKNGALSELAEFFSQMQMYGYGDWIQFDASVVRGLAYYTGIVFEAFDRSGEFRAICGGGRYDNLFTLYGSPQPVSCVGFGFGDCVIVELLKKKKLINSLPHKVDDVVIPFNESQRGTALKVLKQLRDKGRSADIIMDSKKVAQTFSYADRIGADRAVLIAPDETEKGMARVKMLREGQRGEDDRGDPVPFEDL
In words: Leishmania infantum Histidine tRNA synthetase (LdHisRS). Also noted: scale not given: in the data most compounds retested in dose-response had high values. Conditions: 30 µM. Type of assay: functional.
Consider `CN(C)CCNC(=O)[C@H]1C[C@@H]2CN(C(=O)NC3CCCC3)C[C@H]1O2`, for which the Percent Effect was 8.62%.
As to `CN(C)C(=O)CN1C[C@@H]2CC[C@H](C1)N(Cc1cc(F)ccc1F)C2`, the Percent Effect was 1.91%.
For `O=C([C@@H]1C[C@@H]2CCN(C3CCOCC3)C[C@@H]2O1)N1CCOCC1` the value was 8.33%.
For `Cc1cc(CC(C)Nc2nc(-c3cccnc3)nc3c2CNC3)[nH]n1` (stereo not given) the value was 22.9%; for `CCOCC(=O)Nc1cc(C)cnc1OC`, 9.52%.
For `Cc1csc(CN2C[C@@H]3COC[C@]3(C(=O)NCc3ccco3)C2)n1` the value was 7%.
For the compound `CC(C)c1ccccc1NC(=O)N1C[C@@H]2CC[C@H](C1)N(C)C2=O`, the Percent Effect is 11.8%.
`CC(=O)c1ccc(C(=O)N2C[C@@H]3CC[C@H](C2)N(CC2CCC2)C3)s1`: the Percent Effect amounted to 19.2%.
As to `CCCN1C[C@H]2CC[C@@H]1CN(c1nnc(C(C)C)s1)C2`, the Percent Effect was -42.9%.
Take `O=C(NC1CC1)[C@@H]1C[C@@H]2CCN(Cc3ccccc3)C[C@H]2O1`: the Percent Effect came to 23%.
For `CC(C)c1nnc(NC(=O)N2CCN(C)CC2c2ccccc2)s1` (stereo not given) the value was 4.17%.
Turning to `CCCN1C[C@H]2CC[C@@H]1CN(Cc1cccc(-n3cccn3)c1)C2`, the Percent Effect worked out at 14.2%.
As for `Cc1cc(=O)n(C)cc1NC(=O)Cc1ccc(C(F)(F)F)cc1`, the Percent Effect was determined as 107%.
Regarding `CS(=O)(=O)N[C@@H]1CN(C(=O)c2ccccn2)C[C@@H]2CCCO[C@@H]21`, the Percent Effect came out at 15.6%.
The value for `O=C(NC1CC1)[C@H]1C[C@H]2OCC[C@H]2N(Cc2ccc(F)cc2)C1` was 2.78%; that for `c1ccc(-c2noc(CN3CCc4cncnc4C3)n2)nc1` was 36%; that for `COc1ccsc1C(=O)Nc1cc(Br)c(=O)n(C)c1` was 109%.
The value for `Cc1cc(C(=O)NCc2cccnc2N2CCc3ccccc3C2)[nH]n1` was 21.4%.
The value for `CCCC(=O)Nc1ccc2c(c1)C1(CCOCC1)CN2CCOC` was 35.1%; that for `Cn1ccc2c(-c3cc(N4CCOCC4)ncn3)ccnc21` was 9.52%.
`COc1cc(F)c(NCc2nc3ccccc3n2C)cc1OC`: the Percent Effect came to 78.3%.
As to `Cc1noc(C)c1CNc1c(N2CCCC2)cccc1N1CCCC1`, the Percent Effect is 84%.
The value for `CCn1nc2c(cc1=O)CN(Cc1nc3ccccc3c(=O)[nH]1)CC2` was 25%; that for `NC(=O)c1cc(-c2cccc(C(=O)O)c2)cs1` was 15.8%; that for `O=C(NCc1cccc(F)c1)Nc1ccn(CCN2CCOCC2)n1` was 11.2%.
As for `c1ccc(-n2ncc(CNCC3CCCN3c3cccnn3)n2)cc1` (stereo not given), the Percent Effect was determined as 65.2%.
The value for `CN1CCN(S(=O)(=O)c2ccc(Sc3nccn3C)nc2)CC1` was -3.37%; that for `Cc1cnc(N2C[C@@H]3[C@@H](C(=O)NCC(C)C)CCS(=O)(=O)[C@@H]3C2)nc1` was 12.3%; that for `NCc1ccnc(Oc2ccccc2)c1` was 59%.
For the compound `CC1=C(C#N)C(=O)NC(=O)/C1=C\c1c(C)nn(-c2ccccc2)c1O`, the Percent Effect came to 43.3%.
